Sampled rows, rich in hits. Any-hit rate of the full collection: about 2.9%.
ZTA counter: blocks Epstein-Barr virus ZTA, an EBNA-1 counter-screen. P03206. ZTA-DNA binding, fluorescence polarization. inhibition, % at 11 µM. hit rate 0.15% among 320,000. AID 2234; in the data active = inhibition above about 33%
Target sequence (P03206 whole entry, looked up): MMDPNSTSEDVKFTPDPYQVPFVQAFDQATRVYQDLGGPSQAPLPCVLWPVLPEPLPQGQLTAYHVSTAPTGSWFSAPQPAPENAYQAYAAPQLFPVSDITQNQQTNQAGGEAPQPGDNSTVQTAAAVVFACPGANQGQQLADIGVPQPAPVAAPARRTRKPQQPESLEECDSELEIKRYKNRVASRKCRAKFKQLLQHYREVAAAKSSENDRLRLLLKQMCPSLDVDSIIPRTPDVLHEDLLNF
PAFAH1B3 inh: PAFAH1B3 enzyme inhibitors, primary screen, biochemical, fluorescence polarization, human | recombinant PAFAH1B3, FP-rhodamine probe | hit rate 0.28% among 340,000 | inhibition, % at 3.39 µM | AID 492972, 2010 | Platelet-activating factor acetylhydrolase IB subunit alpha1 (Homo sapiens), Q15102;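 active = inhibition above the screen-wide average of all tested compounds plus 3 SD, cut at about 25% in these data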;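 also: 0% = enzyme with DMSO only and 100% = wells lacking PAFAH1B3 protein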
Target sequence (Q15102 whole entry, looked up): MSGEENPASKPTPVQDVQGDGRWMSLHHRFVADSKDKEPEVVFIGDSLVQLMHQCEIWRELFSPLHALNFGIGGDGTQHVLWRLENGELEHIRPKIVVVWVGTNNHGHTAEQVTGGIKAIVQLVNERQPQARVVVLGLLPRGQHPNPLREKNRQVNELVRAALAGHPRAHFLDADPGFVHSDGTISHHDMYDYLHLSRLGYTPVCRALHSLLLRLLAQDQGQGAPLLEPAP
rCAG RNA binder: binders of r(CAG) RNA repeats, primary screen, biochemical, fluorescence | r(CAG) RNA repeat, TO-PRO-1 dye displacement fluorescence | inhibition, % at 3 µM | hit rate 1.3% among 370,000;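 active = inhibition above the plate cutoff, the mean of all test compounds on that plate plus 3 SD, cut at about 35% in these data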;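 also: 0% = DMSO alone and 100% = 100 µM mitoxantrone as full dye displacement; higher means more dye released from RNA so lower well fluorescence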
PAFAH2 inh: PAFAH2 enzyme inhibitors, primary screen, biochemical, fluorescence polarization, human; recombinant PAFAH2, FP-rhodamine activity probe; inhibition, % at 3.39 µM; AID 492956, 2010; hit rate 0.99% among 340,000;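 active = inhibition above the mean over all tested compounds plus 3 SD, cut at about 30% in these data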;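 also: inhibitors block probe labeling of enzyme so polarization drops; 0% = enzyme with DMSO and 100% = wells lacking PAFAH2 protein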
EBNA-1 inh: EBNA-1 DNA-binding inhibitors, primary screen, biochemical, fluorescence polarization. inhibition, % at 14.8 µM. hit rate 0.34% among 300,000; in the data active = inhibition above about 28%
PAFAH1B2 FP inh: PAFAH1B2 enzyme inhibitors, primary screen, biochemical, fluorescence polarization, human; Platelet-activating factor acetylhydrolase IB subunit alpha2 (Homo sapiens), P68402; recombinant PAFAH1B2, FP-rhodamine activity probe; inhibition, % at 3.39 µM; hit rate 1.2% among 340,000; AID 492953, 2010;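 active = inhibition above the mean of all tested compounds plus 3 SD, cut at about 24% in these data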;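 also: 0% = enzyme with DMSO and 100% = wells lacking PAFAH1B2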
Target sequence (P68402 whole entry, looked up): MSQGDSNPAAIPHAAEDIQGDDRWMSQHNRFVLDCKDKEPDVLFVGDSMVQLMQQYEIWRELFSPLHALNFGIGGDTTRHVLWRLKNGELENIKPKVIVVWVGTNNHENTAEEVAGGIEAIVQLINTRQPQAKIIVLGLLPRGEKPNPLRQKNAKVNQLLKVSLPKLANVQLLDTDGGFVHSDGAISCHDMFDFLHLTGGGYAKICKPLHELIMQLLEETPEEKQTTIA
PAFAH2 confirm: PAFAH2 enzyme inhibitors, confirmation, biochemical, fluorescence polarization, human | recombinant PAFAH2, FP-rhodamine activity probe | shares compounds with PAFAH2 inh | AID 493030, 2011 | inhibition, % at 3.39 µM | hit rate 65% among 2,300;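 active = mean inhibition over three repeats above a set limit taken from the earlier primary screen, cut at about 30% in these data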;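 also: inhibitor blocks binding of rhodamine activity probe so polarization falls; 0% = enzyme with DMSO and 100% = wells lacking PAFAH2 protein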
The depositor's hits bear a star; · = not tested or not shown.

SMILES | ZTA counter | PAFAH1B3 inh | rCAG RNA binder | PAFAH2 inh | EBNA-1 inh | PAFAH1B2 FP inh | PAFAH2 confirm
N#CCC(=O)Nc1ccc(C(=O)OCC(=O)NCCCc2ccccc2)cc1 | -0.7 | 0.3 | 15.3 | 38.0* | 9.9 | 1.2 | 30.0*
COc1ccccc1C=C1SC(=S)NC1=O | · | 6.8 | 6.6 | 4.1 | · | 0.7 | ·
O=C(COC(=O)c1ccc(Cl)nc1)Nc1cccc(S(=O)(=O)N2CCCCC2)c1 | -23.3 | -2.6 | 7.1 | 15.6 | · | 1.9 | ·
CN(CC#Cc1ccccc1)C(N)=NC(=O)/C=C/c1ccccc1 | · | · | -0.2 | · | · | · | ·
CCCc1cc(=O)[nH]c(SCC(=O)N2CC3(C)CC2CC(C)(C)C3)n1 (stereo unspecified) | -9.8 | 7.0 | 7.4 | 36.3* | · | 22.2 | 14.5
c1ccc(-c2nn3c(Cn4cnc5ccccc54)nnc3s2)cc1 | -5.5 | 4.5 | -2.4 | 6.7 | -3.1 | 3.2 | ·
CCOc1ccc2[nH]c(=O)c(CN(CC3COCCO3)C(=O)c3ccc(C)cc3)cc2c1 (stereo unspecified) | 5.8 | 10.8 | -7.1 | 3.1 | -1.4 | 0.3 | ·
COC(=O)c1cc2c(c3c4ccccc4n(S(=O)(=O)c4cccc(C)c4)c13)C(=O)N(Cc1ccc(N(C)C)cc1)C2 | · | · | 15.9 | · | · | · | ·
COc1cccc(NC(=O)COC(=O)c2c(F)cccc2Cl)c1 | 9.2 | 3.7 | -0.1 | 60.9* | 3.5 | 3.8 | 58.5*
O=C(Nc1ccc(F)cc1F)Nc1csc2ccccc12 | 6.2 | · | 9.6 | · | 3.9 | · | ·
NC(=S)N/N=C/c1ccc(-c2ccccc2)o1 | 7.3 | -4.0 | 3.6 | -1.3 | 15.1 | -0.7 | ·
CCOc1ccccc1NC(=O)Nc1ccc(CC#N)cc1 | -2.3 | 1.5 | 0.8 | -3.7 | 1.4 | 0.8 | ·
O=C(COC(=O)c1ccccc1C(=O)c1ccccc1)NCCc1ccc(Cl)cc1Cl | 3.1 | 6.9 | -0.9 | 70.9* | -6.0 | 3.5 | 58.0*
Cc1ccccc1CN(C)C(=O)COC(=O)c1ccc2[nH]c(C)c(C)c2c1 | · | 14.3 | 1.8 | 50.5* | · | 1.4 | 30.8*
CCCCCc1ccc(NC(=O)OCCN2C(=O)CCC23CCC(c2ccccc2)CC3)cc1 (stereo unspecified) | · | · | 0.8 | · | · | · | ·
O=C(COC(=O)c1ccc(F)c(S(=O)(=O)N2CCOCC2)c1)NC1CCCCC1 | 13.1 | -1.4 | 1.2 | 71.2* | · | 2.3 | 60.3*
O=C(CSCc1cc(=O)[nH][nH]1)Nc1ccc(F)cc1 | 7.5 | 14.9 | 5.6 | 8.2 | -0.6 | 7.4 | ·
CCCc1cc(=O)oc2c3c(cc(OCC(=O)N[C@@H](CSC)C(=O)O)c12)OC(C)(C)CC3 | · | 2.8 | 16.9 | 33.9* | · | 10.3 | 28.0
N#Cc1cccc(C(=O)N2CCC(Oc3cccnc3)CC2)c1 | · | · | -1.5 | · | · | · | ·
O=C(OCC(=O)c1cccc2ccccc12)c1ccc(CO)cc1 | 0.1 | 8.0 | 0.7 | 47.6* | -15.3 | 2.2 | 25.0
COc1cc2c(cc1OC)[N+]([O-])=C(c1ccccc1)C2=O | · | · | 3.3 | · | · | · | ·
CC(C)(C)NC(=O)CN1C(=O)c2cccc3cccc1c23 | · | · | 1.3 | · | · | · | ·
C#CCOCCOCCOCCNc1nc(N2CCN(C(=O)Cn3cc(CCCCN)nn3)CC2)nc(N2CCN(C(=O)Cn3cc(CC(C)O)nn3)CC2)n1 (stereo unspecified) | 8.3 | -0.7 | -7.3 | -3.8 | 1.4 | -4.7 | ·
O=C1NC(=Nc2ccccc2Cl)S/C1=C\c1ccc(C(=O)O)cc1 | 5.6 | 0.6 | 0.6 | 5.1 | 0.4 | 8.1 | ·
c1ccc(-c2c[nH]c3ccc(OCc4ccc5ccccc5n4)c(-c4ccccc4)c23)cc1 | · | · | 14.2 | · | · | · | ·
SMILES | ZTA counter | PAFAH1B3 inh | rCAG RNA binder | PAFAH2 inh | EBNA-1 inh | PAFAH1B2 FP inh | PAFAH2 confirm
O=C(COC(=O)c1cccc(S(=O)(=O)N2CCOCC2)c1)Nc1ncc(Cl)cc1Cl | -2.8 | -3.4 | 6.9 | 35.2* | · | 3.0 | 24.3
COc1cc2c(C(F)(F)F)c(-c3ccsc3)oc(=O)c2cc1OC | · | 7.1 | 2.8 | 58.9* | · | 1.6 | 39.0*
CCCC[C@H]1C2CC(OC(=O)Nc3ccc(C(F)(F)F)cc3)C(C2)[C@H]2CCCCN21 (stereo partly specified) | · | · | 1.9 | · | · | · | ·
COc1cccc(NS(=O)(=O)c2ccc3c(c2)CCCN3C(C)=O)c1 | -13.9 | 1.1 | -3.7 | 6.2 | 14.8 | 0.8 | ·
O=C(COC(=O)c1cccs1)Nc1ccc(F)c(F)c1 | 16.1 | 3.7 | 3.2 | 78.9* | · | -1.3 | 80.8*
C/C(=N\NC(=S)NCC(C)(C)C)c1cc(F)cc(F)c1O | 20.7 | 21.2 | 4.5 | 33.0* | -1.7 | 7.4 | 13.6
CCCc1cc(=O)oc2c(C)c(OCC(=O)N3CCC[C@@H]3C(=O)O)ccc12 | 3.2 | 2.8 | 0.8 | 14.0 | -2.3 | 4.0 | ·
COc1ccc(CC(=O)Nc2ccc(S(=O)(=O)Nc3cc(C)on3)cc2)cc1OC | -9.6 | -1.1 | 4.9 | 0.7 | -12.1 | 0.9 | ·
O=C(COC(=O)c1cccs1)NCCCc1ccccc1 | -1.4 | 0.9 | -6.0 | 47.0* | -4.0 | 3.6 | 27.7
O=C(OCCN1CCN(C2CN(Cc3cn(Cc4cccc(F)c4)nn3)S(=O)(=O)C2)CC1)c1cc2ccccc2o1 (stereo unspecified) | · | · | 4.7 | · | · | · | ·
Cc1ccccc1CN1CCCCC(NC(=O)C2CCCCC2)C1=O (stereo unspecified) | · | · | 1.6 | · | · | · | ·
COc1cccc(-c2ccc(CC[C@H]3O[C@H]4CC[C@@H](CO)O[C@H]4C[C@H]3NC(=O)c3cnccn3)cc2)c1 | · | · | 1.9 | · | · | · | ·
Cc1ccc2c(c1)c1c3n2CCN(C(=O)C2CC2)C3CCC1 (stereo unspecified) | -7.8 | 0.1 | 8.3 | -1.9 | 3.6 | 9.3 | ·
CC(=O)c1ccc(NC(=O)c2ccc(CNc3c(N4CCCC4)c(=O)c3=O)cc2)cc1 | -10.2 | -5.1 | -0.8 | 62.4* | 3.8 | 7.3 | 65.0*
N#Cc1ccc(/C=C2\CC3(OC(=O)c4ccccc4)CCCN2C3)cc1 (stereo unspecified) | · | · | 2.2 | · | · | · | ·
CC(=O)N1CCN(c2nc(C)nc3sc4c(c23)CCC(C)C4)CC1 (stereo unspecified) | 2.1 | -7.6 | -8.6 | 30.2* | 1.2 | 0.7 | 14.1
Cc1ccc(CN2CCCCC(NC(=O)c3ccc(-c4ccccc4)cc3)C2=O)cc1 (stereo unspecified) | · | · | 6.5 | · | · | · | ·
O=C(COC(=O)C1=COCCO1)Nc1cccc(Oc2ccccc2)c1 | -8.2 | 10.3 | 4.5 | 89.6* | -3.1 | 4.7 | 74.1*
CCCC(=O)N1CCC[C@]2(CC[C@H](CCC(C)=O)O2)C1 | · | · | 2.5 | · | · | · | ·
CCCC(Oc1ccc(Br)cc1)c1nc2c3cc(OC)c(OC)cc3nc(=S)n2[nH]1 (stereo unspecified) | -24.2 | 13.4 | 3.8 | 33.0* | -2.9 | 14.7 | 21.5
O=C(COC(=O)c1cccnc1Cl)NC1CCCCCC1 | · | 7.2 | -0.3 | 73.3* | · | 5.3 | 66.3*
